Consider 13 compounds from PubChem BioAssay.

In assay [1] the test system is Human papillomavirus type 1a protein E7 (residues 44-93). Briefly: HPV1a E7 fragment binders on microarrays, primary screen, biochemical, small-molecule microarray, residues 44-93, 635 nm fluorescence (AID 1108).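 Further: E7 fragment applied at 1 µg/mL in TBST for 1 h at 4 C; score combines spot fluorescence with its signal to noise ratio.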 The following applies: small-molecule microarray binding, fluorescence 635 nm; higher = more signal.
A short description of assay [2]: modulators of HCV replicon luciferase signal, primary screen, HCV replication inhibitor project, Huh7 cells, luciferase reporter (AID 1109).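 Further: huh7 hepatoma cells harbouring a luciferase neomycin HCV replicon reporter; luciferase luminescence as measure of HCV replicon replication; test concentration not given here.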 The following applies: 48 h, higher = more signal.
Assay [3] concerns the target Left-right determination factor 2 (Homo sapiens) (UniProt O00292). Nature of the assay: LEFTY2 binders on small-molecule microarrays, primary screen, biochemical, small-molecule microarray, 635 nm fluorescence scan (AID 1110). The settings on record: LEFTY2 binding, higher = more signal.
Assay [4] has as its target Calmodulin-1 (Homo sapiens) (UniProt P0DP23). Nature of the assay: CALM1 binders on microarrays, EGTA buffer, profiling panel, biochemical, small-molecule microarray, Cy5-labelled CALM1 (AID 1111).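 Further: labelled calmodulin applied in Tris saline Tween buffer holding calcium plus EGTA and DTT.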 The settings on record: Cy5-CALM1 binding fluorescence, higher = more signal.
The target is the same in assay [5]. Nature of the assay: calcium-bound CALM1 binders on microarrays, profiling panel, artefact control for SMM control-protein annotation, biochemical, small-molecule microarray, Cy5-labelled CALM1, plus calcium (AID 1112).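 Further: score merges spot fluorescence with signal to noise from triplicate slides.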 The following applies: Cy5-CALM1 binding fluorescence, higher = more signal.
Assay [6] in a line: small-molecule microarray binders of probe aWnt5a, primary screen, biochemical, biotinylated probe, 635/667 nm fluorescence (AID 1113).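 Further: score merges 667 nm fluorescence intensity with signal-to-noise per printed feature.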 The settings on record: higher = more signal.
The nature of assay [7]: small-molecule microarray binders of probe aShh, primary screen, biochemical, biotinylated probe, 635/667 nm fluorescence (AID 1114).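 Further: probe is biotin-labelled aShh protein from a stem cell growth factor screen; measures binding of labelled protein to compounds printed on the slide; score merges feature fluorescence at 667 nm with signal-to-noise.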 The following applies: higher = more signal.
Assay [8] can be described thus: small-molecule microarray binders of probe aNog, primary screen, biochemical, biotinylated probe, 635/667 nm fluorescence (AID 1115).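 Further: probe is biotinylated aNog protein used at 0.15 µg/mL for 1 h at 4 C; z-score combines 667 nm fluorescence of each spot with its signal to noise.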 The settings on record: higher = more signal.
Assay [9] concerns the target Torsin-1A-interacting protein 1 (Homo sapiens) (UniProt Q5JTV8). Briefly: LAP1 binders from COS7 cell lysate, primary screen, small-molecule microarray, 635/667 nm fluorescence (AID 1116). The settings on record: COS7-hLAP1 lysate binding, 635 nm fluorescence, higher = more signal.
Assay [10] has as its target Alpha-bungarotoxin (Bungarus multicinctus) (UniProt P60615). Briefly: alpha-bungarotoxin binders on microarray, profiling panel, artefact control for SMM control protein annotation, biochemical, small-molecule microarray, Alexa647 label, 635/667 nm fluorescence (AID 1117). The settings on record: alpha-BTX-A647 binding fluorescence, higher = more signal.

SMILES strings stand for the structures.

Sequence of Torsin-1A-interacting protein 1 (Homo sapiens) (Q5JTV8 whole entry, looked up): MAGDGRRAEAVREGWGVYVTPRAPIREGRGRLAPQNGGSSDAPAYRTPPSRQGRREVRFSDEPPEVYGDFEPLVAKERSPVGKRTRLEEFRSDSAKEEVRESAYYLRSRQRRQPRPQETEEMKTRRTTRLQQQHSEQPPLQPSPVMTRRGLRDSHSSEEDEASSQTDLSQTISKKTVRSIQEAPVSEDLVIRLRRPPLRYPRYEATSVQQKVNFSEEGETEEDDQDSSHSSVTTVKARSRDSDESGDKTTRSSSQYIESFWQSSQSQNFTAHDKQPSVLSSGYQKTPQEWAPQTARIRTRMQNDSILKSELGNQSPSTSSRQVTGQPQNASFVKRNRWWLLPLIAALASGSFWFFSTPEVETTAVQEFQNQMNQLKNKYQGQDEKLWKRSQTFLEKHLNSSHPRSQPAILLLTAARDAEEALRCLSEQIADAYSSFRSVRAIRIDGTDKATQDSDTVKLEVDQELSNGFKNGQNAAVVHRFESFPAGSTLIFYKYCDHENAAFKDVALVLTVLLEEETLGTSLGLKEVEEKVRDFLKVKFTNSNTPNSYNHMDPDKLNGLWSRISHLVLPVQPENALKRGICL
Sequence of Alpha-bungarotoxin (Bungarus multicinctus) (P60615 whole entry, looked up): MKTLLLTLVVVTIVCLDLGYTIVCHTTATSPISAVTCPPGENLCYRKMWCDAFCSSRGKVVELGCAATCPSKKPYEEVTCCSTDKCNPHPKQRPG
Sequence of Left-right determination factor 2 (Homo sapiens) (O00292 whole entry, looked up): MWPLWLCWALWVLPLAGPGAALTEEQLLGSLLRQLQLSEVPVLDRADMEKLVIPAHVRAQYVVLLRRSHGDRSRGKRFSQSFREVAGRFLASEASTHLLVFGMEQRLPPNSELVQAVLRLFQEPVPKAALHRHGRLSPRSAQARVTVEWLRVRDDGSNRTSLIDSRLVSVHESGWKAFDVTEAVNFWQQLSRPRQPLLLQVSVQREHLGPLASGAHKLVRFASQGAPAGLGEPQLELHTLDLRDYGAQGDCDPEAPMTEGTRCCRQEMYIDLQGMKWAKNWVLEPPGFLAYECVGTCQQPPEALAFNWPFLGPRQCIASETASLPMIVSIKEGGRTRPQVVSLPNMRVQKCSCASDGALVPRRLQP

On to `C=CC[C@]1(C(=O)O)N=C(c2ccc(OCCCO)cc2)O[C@H]1c1ccccc1CN=[N+]=[N-]`, for which the composite z-score in [1] was -0.907; in assay [3], -0.46; in assay [4], 0.371; in assay [5], 0.939; in [6], -0.0977; in assay [7], -0.0209. Besides, the composite z-score in assay [8] was -0.0554; in [9] it was 0.371; in assay [10], -0.445. In addition, the z-score in assay [2] was -0.439.

Regarding `COc1ccc(C(O)C2C=CC3C(=O)N(c4ccccc4)C(=O)C3N2Nc2ccccc2)c2ccccc12` (stereo not given), the composite z-score was -0.34 in [1]; -0.608 in assay [3]; 1.25 in assay [4]; 0.851 in assay [5]; -0.0792 in assay [6]; -0.218 in assay [7]. For the same compound, the composite z-score is 0.941 in [8], 0.814 in assay [9] and 0.93 in assay [10]. In addition, the z-score in assay [2] is -1.91.

For the compound `CC(C)N1C(=O)c2ccccc2[C@](C)(C(=O)NC2CC2)[C@@H]1c1ccc(CO)cc1`, the composite z-score in [1] is 0.591; in [3], 0.0197; in assay [4] it was 0.391; in assay [5], -0.34; in [6], -0.096; in assay [7], -0.138. Besides, the composite z-score in assay [8] stood at 0.214; in [9] it was 0.507; in [10], 0.931. Also, the z-score in assay [2] was -0.479.

Turning to `CC(C)C[C@@H]1NC(=O)[C@@H]2C[C@H](C(=O)NCCCCN(C)C)[C@H](c3ccc(O)cc3)N2C1=O`, the composite z-score in assay [1] was -0.256; in [3], -1.58; in assay [4], -0.685; in assay [5], 0.33; in assay [6], -0.0977; in assay [7], -0.0553. In addition, the composite z-score in assay [8] was -0.0791; in [9], 0.864; in [10], -0.318. The z-score in [2] was -0.556.

With `C=C(C(=O)CC[C@@H](OC(=O)c1cccnc1)c1ccc(OCCO)cc1)C(C)C`, the composite z-score in assay [1] was 0.16; in assay [3], 0.286; in [4], -0.277; in assay [5], -1.85; in assay [6] it was -0.0145; in assay [7], -0.0035. The values for the composite z-score in assay [8], in assay [9] and in assay [10] were -0.0863, 2.09 and 0.46, respectively. Further, the z-score in assay [2] was -4.49.

As to `Cc1ccc(C(C)CC(O)C2C=CC3C(=O)NC(=O)C3N2Nc2ccccn2)o1` (stereo not given), the composite z-score was 0.0598 in assay [1]; 0.479 in assay [3]; -0.409 in [4]; -0.743 in [5]; -0.1 in assay [6]; -0.0626 in [7]. Besides, the figures for the composite z-score in assay [8], in [9] and in assay [10] were -0.0863, 0.773 and -0.0054, respectively. For the same compound, in assay [2], the z-score was -0.146.

Consider `CN(C)CCCC[C@@H]1NC(=O)[C@@H]2C[C@H](C(=O)NCCCCCN)[C@H](c3ccc(O)cc3)N2C1=O`, for which the composite z-score in assay [1] is 0.0063; in assay [3], -0.93; in assay [4], 1.99; in assay [5], 1.42; in assay [6], -0.208; in assay [7] it was -0.026. The composite z-score in assay [8] was determined as 0.262; in assay [9], 0.777; in [10], 1.19. Also, the z-score in [2] was 0.285.

For the compound `C=CCC(OC(C)=O)[C@@H]1[C@@H](N(Cc2cc3ccccc3o2)C(=O)c2ccc(-c3ccccc3)cc2)c2cc(OCCCO)ccc2N1C(=O)Cc1ccc2ccccc2c1` (stereo not given in full), the composite z-score in assay [1] was 0.006; in assay [3], -0.36; in assay [4], -0.27; in [5], 0.459; in assay [6] it was -0.0704; in assay [7] it was -0.0709. The composite z-score is -0.267 in assay [8], 0.0452 in assay [9] and 0.738 in [10]. Further, the z-score in assay [2] was -0.532.

Turning to `CCOC(=O)N1C(c2ccc(OCCCO)cc2)=NC(C(=O)OC)N1C(=O)OCC` (stereo not given), the composite z-score in assay [1] was 1.38; in [3], 0.537; in assay [4] it was 1.25; in assay [5] it was 0.127; in assay [6] it was -0.0685; in [7], -0.279. Further, the values for the composite z-score in assay [8], in [9] and in assay [10] were 0.0036, 0.935 and 0.439, respectively. In addition, the z-score in assay [2] was -3.72.

`CCN(CC)c1ccc(N2CC=CC34O[C@@H]5/C=C\CCCOC(=O)C5[C@H]3C(=O)N(CCCO)[C@@H]4C2=O)cc1` (stereo not given in full): the composite z-score is 0.941 in assay [1]; -2.09 in [3]; -0.629 in [4]; 0.479 in [5]; -0.197 in [6]; 0.14 in assay [7]. The values for the composite z-score in assay [8], in assay [9] and in assay [10] were -0.0238, 2.44 and -1.44, respectively. Also, the z-score in assay [2] was -0.597.

Consider `CC(C)[C@H]1COC(=O)N1C(=O)[C@H]1[C@@H](c2ccccc2)N(c2ccccc2)O[C@@H]1C`, for which the composite z-score in [1] is 0.359; in [3], 0.729; in [4] it was 0.35; in assay [5], -0.434; in [6], -0.1; in [7], -0.206. In addition, the values for the composite z-score in assay [8], in assay [9] and in assay [10] were 0.0373, 0.15 and 0.107, respectively. Moreover, in assay [2], the z-score was -0.383.

In the case of `O=C1C[C@@](C(=O)O)(c2ccc([N+](=O)[O-])cc2)[C@@H](c2ccc(CO)cc2I)N1C1CCCCC1`, the composite z-score in assay [1] is -0.549; in assay [3] it was -0.27; in assay [4], 1.6; in assay [5] it was 0.734; in assay [6], 0.0194; in assay [7] it was -0.299. For the same compound, the composite z-score in assay [8] is -0.103; in [9], -0.126; in [10], 1.28. The z-score in assay [2] is -1.32.

`O=C1OCCC=C[C@H]2OC34C=CCN(CCN5CCOCC5)C(=O)[C@H]3N(CCO)C(=O)[C@@H]4C12` (stereo not given in full): the composite z-score in assay [1] was -1.74; in assay [3] it was 0.601; in assay [4], -1.72; in assay [5] it was -1.21; in assay [6], -0.181; in assay [7] it was -0.338. The composite z-score in [8] is -0.467; in [9], 0.0029; in [10], -1.01. Also, in [2], the z-score worked out at 0.18.
